In PubChem BioAssay (NCI):
Compounds without any hit were thinned out: in the full panel of roughly 79,000, 15% have a hit. The source made the active and inactive calls. No stated cut-off is given here; in the data, active means growth inhibition above about 70%; inactive means the rest.

Tests used:
[1] = NCI Yeast Anticancer Drug Screen. Data for the rad50 strain (AID 155);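 further: 0% = growth of vehicle-only cultures of the same strain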; conditions: S. cerevisiae rad50 strain growth inhibition; at 50.0 µM; active compounds read high
Procedure, shortened: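 Yeast carrying a defined DNA repair defect were exposed to test compounds, and growth was compared with vehicle-treated controls to give percent inhibition.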

[2] = NCI Yeast Anticancer Drug Screen. Data for the mec2-1 strain (AID 157); conditions: S. cerevisiae mec2-1 strain, at 50.0 µM, active compounds read high
Procedure, shortened: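 Cells of the genetically defined mec2-1 yeast strain are incubated with test compound. Inhibition of growth is calculated against vehicle-treated controls.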

[3] = NCI Yeast Anticancer Drug Screen. Data for the sgs1 mgt1 strain (AID 161);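 further: 0% = growth of cultures given vehicle only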; conditions: S. cerevisiae sgs1 mgt1 strain, at 50.0 µM, active compounds read high
Procedure, shortened: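 Test agents were incubated with a DNA-repair-mutant yeast strain. Growth was then read and compared against vehicle-treated controls.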

[4] = NCI Yeast Anticancer Drug Screen. Data for the cln2 rad14 strain (AID 165);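 further: 0% = growth equal to vehicle treated cultures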; conditions: S. cerevisiae cln2 rad14 strain, at 50.0 µM, active compounds read high
Procedure, shortened: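 The screen exposed genetically defined yeast (cln2 rad14) to test compounds and scored growth inhibition relative to vehicle-treated controls.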

[5] = NCI Yeast Anticancer Drug Screen. Data for the bub3 strain (AID 167); conditions: S. cerevisiae bub3 mutant strain, at 50.0 µM, active compounds read high
Procedure, shortened: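 Compounds were applied to a genetically altered yeast strain carrying a cell-cycle control defect. Growth inhibition was scored against vehicle-treated controls.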

[6] = NCI Yeast Anticancer Drug Screen. Data for the mlh1 rad18 strain (AID 175); conditions: S. cerevisiae mlh1 rad18 strain growth inhibition; at 50.0 µM; active compounds read high
Procedure, shortened: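 Compound-treated yeast growth, normalised to vehicle controls. Strain bears defined DNA repair mutations.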

Measured: growth inhibition

CC(=O)OCC(OC(C)=O)C(OC1OC(COC(C)=O)C(OC(C)=O)C(OC(C)=O)C1OC(C)=O)C(OC(C)=O)C(C=O)OC(C)=O (stereo not given)
inactive: [1] -0.2% | [2] 10.8% | [3] 9.75% | [4] -5.75% | [5] -3.8% | [6] -7.95%

O=C1N=NC(=O)N1c1ccccc1
inactive: [1] -6.75% | [2] 4.3% | [3] 1% | [4] -22.2% | [5] -0.05% | [6] 2.35%

O=C1C2CCC(C2)C1CN1CCOCC1 (stereo not given)
inactive: [1] -10.7% | [2] 3.25% | [3] -1.25% | [4] 0.5% | [5] -7.35% | [6] -7.35%

O=c1[nH]c2c(c(=O)[nH]1)SSC2
inactive: [1] -24.4% | [2] -12.8% | [3] -39.4% | [4] -7.7% | [5] -28.4% | [6] -10.1%

CCOC(=O)Cc1cc(C)c2ccccc2n1
inactive: [1] -7.75% | [2] -5.65% | [3] 4.3% | [4] -19.6% | [5] -9.4% | [6] 7.45%

COC(C(=O)C(O)C(C)O)C1CC2C=C3C=C(OC4CC(OC5CC(O)C(OC)C(C)O5)C(OC(C)=O)C(C)O4)C(C)C(=O)C3=C(O)C2=C(O)C1OC1CC(OC2CC(OC3CC(C)(O)C(OC(=O)C(C)C)C(C)O3)C(O)C(C)O2)C(O)C(C)O1 (stereo not given)
active: [4] 81.9%
inactive: [1] 51% | [2] 50.7% | [3] 38.5% | [5] 26.4% | [6] 45.8%

Nc1ccc2ccccc2c1N=Nc1ccc(/C=C/c2ccc(N=Nc3c(N)ccc4ccccc34)cc2S(=O)(=O)O)c(S(=O)(=O)O)c1
inactive: [1] 23.4% | [2] 18.2% | [3] 62% | [4] 7.1% | [5] 31.9% | [6] 53.4%

O=C(O)C1CCCCC1O (stereo not given)
inactive: [1] -11.6% | [2] 21.1% | [3] -5.25% | [4] 23.3% | [5] 21.4% | [6] 1.3%

CC1=C2CC/C(C)=C/CCC3(C)OC3CC/C(C)=C/C2OC1=O (stereo not given)
inactive: [1] -8.7% | [2] -21.9% | [3] 13.3% | [4] 15.6% | [5] 5.25% | [6] -20.1%

CCSc1nc(C)nc2c1cnn2-c1ccccc1
inactive: [1] -0.1% | [2] -6.7% | [3] -2.65% | [4] -35.6% | [5] -13.8% | [6] 1.95%

CN(C)CCN(C=O)CCN(C)C
inactive: [1] 9.85% | [2] 3.95% | [3] 4.5% | [4] -9.1% | [5] 0.6% | [6] -0.2%

N#CC1(Nc2ccc(Cl)cc2)CCCC1
inactive: [1] 5.6% | [2] 2.4% | [3] -6.5% | [4] -15.6% | [5] 13.8% | [6] 3.1%

C[Si](C)(C)O/C=C1/CCOC1=O
inactive: [1] 46.9% | [2] 45.7% | [3] -13.9% | [4] -6.5% | [5] -39.8% | [6] -45%

CCOc1ccc([N+](=O)[O-])cc1
inactive: [1] -28.8% | [2] 3.9% | [3] -2.65% | [4] -40.2% | [5] -3.5% | [6] -31.9%

OC1(c2ccc(C3(O)C(c4ccccc4)=C(c4ccccc4)C(c4ccccc4)=C3c3ccccc3)cc2)C(c2ccccc2)=C(c2ccccc2)C(c2ccccc2)=C1c1ccccc1
inactive: [1] 5.6% | [2] -1.75% | [3] -1.7% | [4] -6.6% | [5] -2.15% | [6] 9.85%

[N-]=[N+]=NC12CC3C4CC5CC3C(C1)C(C5)C4C2
inactive: [1] 10.3% | [2] 0.6% | [3] -6.65% | [4] 10.2% | [5] -6.15% | [6] -8.45%

CC(O)/C=C/c1ccccc1O (stereo not given)
inactive: [1] 2.05% | [2] 2.85% | [3] -13.9% | [4] -41.5% | [5] -5.65% | [6] -13.6%

C=CC(C)(C)c1c2c(c(O)c3c(=O)c4ccc(O)c(O)c4oc13)C=CC(C)(C)O2
inactive: [1] -12.2% | [2] -12% | [3] 3.35% | [4] -5.2% | [5] -7.7% | [6] -4.05%

S=C1NNC2(C(=S)N1)c1ccccc1-c1ccccc12
inactive: [1] 32.4% | [2] -11.2% | [3] 14.6% | [4] 5% | [5] 3.2% | [6] 55.4%

COc1ccc(S(=O)(=O)N(C)c2ccccc2)cc1
inactive: [1] 2.9% | [2] -56.8% | [3] -20.6% | [4] 13.3% | [5] 19.1% | [6] 3.5%

Ic1ccc([I+]c2ccc(I)cc2)cc1
active: [1] 94.4% | [2] 94.2% | [3] 97% | [4] 93.5% | [5] 94.3% | [6] 90.8%

COC1c2ccccc2CC1(C)C (stereo not given)
inactive: [1] 13.8% | [2] 8.8% | [3] 5.65% | [4] -52.4% | [5] 10.3% | [6] 9.55%

CC(C)(C)c1ccc(OC(=S)Nc2ccccc2)cc1
inactive: [1] -32.8% | [2] -6.25% | [3] -17.4% | [4] -17.2% | [5] -13.6% | [6] 2.5%

COC(=O)CCC(=O)CC(=O)C(=O)Nc1c(Cl)cc([N+](=O)[O-])cc1Cl
inactive: [1] 11.4% | [2] -17.1% | [3] 0.5% | [4] 24.1% | [5] -4.5% | [6] 3.8%

CCSc1[nH]c2nc[nH]c(=O)c2c1C#N
inactive: [1] -8.1% | [2] 21.2% | [3] -32.5% | [4] -17.8% | [5] 0.45% | [6] -8.4%

Nc1nc(N)nc(CNc2c(Br)cc(Br)cc2Br)n1
inactive: [1] 12% | [2] 24.6% | [3] 16.5% | [4] -9.25% | [5] -10.2% | [6] 4.95%

CC(C)S(=O)(=O)/C=C(\I)c1ccccc1
inactive: [1] 3.7% | [2] 8.7% | [3] -11.2% | [4] 6.9% | [5] 33.2% | [6] -11.4%

COC(=O)c1ccc(S(=O)(=O)O)cc1[N+](=O)[O-]
inactive: [1] 3.05% | [2] 11.9% | [3] 2.5% | [4] -11.2% | [5] 11.8% | [6] 24.4%

CN1CC=C(C#CC(C)(C)O)CC1
inactive: [1] -13% | [2] -17.4% | [3] -0.65% | [4] 4.7% | [5] -5.9% | [6] -25.3%

CCC(O)CNCc1c2ccccc2cc2ccccc12 (stereo not given)
inactive: [1] 20.1% | [2] 14.7% | [3] 22.1% | [4] 12.6% | [5] 1.95% | [6] 10.8%

Cc1ccc(C2(c3ccc(C)cc3)OCC(C)(CBr)CO2)cc1
inactive: [1] -30% | [2] -1.4% | [3] -20.4% | [4] -8.5% | [5] 1.6% | [6] -14.5%

CCCN(CCC)S(=O)(=O)c1ccc(NC(=O)OC(c2ccccc2)(c2ccccc2)c2ccccc2)cc1
inactive: [1] 24.1% | [2] -4.3% | [3] 5.4% | [4] 7.95% | [5] -3.7% | [6] 0.95%

CCN(CC)CCOCC1CCCN2CCCCC12 (stereo not given)
inactive: [1] -9.5% | [2] -9.8% | [3] -1.75% | [4] 5.75% | [5] 16.1% | [6] -50.1%

CC(=O)OC1C(O)C(C)OC(OC2C(C)OC(OC(=O)[C@@H]3CC[C@@H]4[C@H](C3)OC3(C[C@@H](OC(=O)/C=C/c5ccccc5)[C@@H](C)CO3)[C@@]43CO3)C(O)C2OC(C)=O)C1O (stereo not given in full)
active: [1] 91% | [2] 93.4% | [3] 92.2% | [4] 90.1% | [5] 91.1% | [6] 91.8%

O=C(O)C(c1ccccc1)S(=O)(=O)c1ccccc1 (stereo not given)
inactive: [1] 3.55% | [2] -7% | [3] 8.85% | [4] -16.7% | [5] -11.5% | [6] 5.95%

COC(=O)C(NC(=O)C(CC(=O)OC(C)(C)C)NC(=O)OC(C)(C)C)C(O)c1ccccc1 (stereo not given)
inactive: [1] -35.6% | [2] -23.9% | [3] -22.4% | [4] -0.75% | [5] -27.6% | [6] -0.85%

O=C(O)c1ccccc1Sc1ccc([N+](=O)[O-])cn1
inactive: [1] 33.2% | [2] 5.1% | [3] 2.15% | [4] -15.8% | [5] 6.4% | [6] 44.7%

CCCNc1ncnc2c1ncn2C
inactive: [1] 10.6% | [2] -15% | [3] -3.55% | [4] 7.65% | [5] 7.45% | [6] -4.65%

COC1C(/C=[N+](\C)[O-])OC2OC(C)(C)OC21 (stereo not given)
inactive: [1] 10.2% | [2] -9.5% | [3] -12.8% | [4] -26.1% | [5] 17.6% | [6] 12.8%

NC(=O)NC(CCl)NC(N)=O
inactive: [1] 6.6% | [2] -5.8% | [3] -2.05% | [4] 13.1% | [5] -3.55% | [6] -12.3%
